# Some of the results follow. The true hit rate is not given.
# Molecular target: furin, P09958
# Assay: furin cleavage Z-score vs untreated control; higher = more cleavage, active = 3.5 or more, inactive = 1 or less, 8 variable residues between constant flanks
# Method in brief: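 Furin cleavage was scored on 8-mer peptides joined to a cDNA oligonucleotide and bound to magnetic beads at the N-terminus. Digestion with purified furin (1:10 enzyme:substrate, 0.01 ml, 50 mM HEPES pH 7.5, CaCl2, NaCl) lasted 7.5, 15 or 30 min. Freed DNA was tagged with adapters by PCR, sequenced and counted; the cleavage Z-score is the lowess-adjusted log count versus furin-free reactions, scaled by median absolute deviation.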
# Sequence of furin, P09958 (P09958 whole entry): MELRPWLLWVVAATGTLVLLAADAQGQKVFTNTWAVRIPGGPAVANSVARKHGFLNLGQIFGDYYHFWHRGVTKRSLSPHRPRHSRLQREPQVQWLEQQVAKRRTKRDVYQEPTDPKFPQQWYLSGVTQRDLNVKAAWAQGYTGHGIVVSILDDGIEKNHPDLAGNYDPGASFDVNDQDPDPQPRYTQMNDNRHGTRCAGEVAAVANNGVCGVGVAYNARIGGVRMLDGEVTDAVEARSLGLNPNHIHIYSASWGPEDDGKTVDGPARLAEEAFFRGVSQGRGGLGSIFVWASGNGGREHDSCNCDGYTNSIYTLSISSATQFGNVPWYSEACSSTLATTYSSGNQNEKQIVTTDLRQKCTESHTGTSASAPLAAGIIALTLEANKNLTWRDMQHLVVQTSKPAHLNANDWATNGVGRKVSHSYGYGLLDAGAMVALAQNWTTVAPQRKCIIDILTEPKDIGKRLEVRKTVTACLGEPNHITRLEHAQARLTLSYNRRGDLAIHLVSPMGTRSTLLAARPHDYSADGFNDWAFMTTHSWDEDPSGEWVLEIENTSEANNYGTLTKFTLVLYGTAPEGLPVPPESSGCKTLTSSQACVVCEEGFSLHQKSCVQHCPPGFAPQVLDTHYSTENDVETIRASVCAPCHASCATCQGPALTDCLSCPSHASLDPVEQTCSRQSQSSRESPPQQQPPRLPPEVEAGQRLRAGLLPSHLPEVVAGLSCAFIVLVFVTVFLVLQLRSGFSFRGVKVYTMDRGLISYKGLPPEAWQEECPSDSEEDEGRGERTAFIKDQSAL
Sequence,furin cleavage Z-score (7.5 min),furin cleavage Z-score (15 min),furin cleavage Z-score (30 min)
CAMVECSQHLAGNASASA [HC1690],1.97,0.64 (inactive),0.696 (inactive)
CAHDVVCCSMAGNASASA [HC2115],-0.409 (inactive),-0.66 (inactive),0.0366 (inactive)
CAVKCCSMSYAGNASASA [HC2014],-0.221 (inactive),0.288 (inactive),-1.16 (inactive)
CAQLRRHIDLAGNASASA [HC289],-1.12 (inactive),0.114 (inactive),0.176 (inactive)
CAQLRRYPRNAGNASASA [FS-1249],10 (active),10.4 (active),8.2 (active)
CAQLRRLKRNAGNASASA [FS-284],13 (active),12.1 (active),9.76 (active)
CATARHTPVNAGNASASA [HC1570],-0.556 (inactive),-0.38 (inactive),-0.627 (inactive)
CAASAYQVRNAGNASASA [HC255],2.82,-0.339 (inactive),0.446 (inactive)
CANSTALNCNAGNASASA [HC372],1.61,1.23,0.944 (inactive)
CALSFRLKRNAGNASASA [FS-1372],12.3 (active),11.1 (active),9.61 (active)
CAVYYLTRDPAGNASASA [HC1561],-0.916 (inactive),-0.905 (inactive),-0.163 (inactive)
CAEEVSFRVGAGNASASA [HC1232],0.0764 (inactive),1.08,-0.114 (inactive)
CATVVTSTWVAGNASASA [HC2158],0.721 (inactive),0.128 (inactive),0.308 (inactive)
CAINSVWKDLAGNASASA [HC1430],0.0949 (inactive),0.0646 (inactive),0.992 (inactive)
CAEILRKSRRAGNASASA [HC1297],-0.468 (inactive),1.48,-0.599 (inactive)
CAFCCRKKRRAGNASASA [FS-586],3.8 (active),4.73 (active),5.93 (active)
CAHSERKKRRAGNASASA [FS-249],8.63 (active),10.6 (active),10.2 (active)

Sequence,furin cleavage Z-score (7.5 min),furin cleavage Z-score (15 min),furin cleavage Z-score (30 min)
CAAGIAYFSMAGNASASA [HC339],-0.0596 (inactive),0.534 (inactive),-0.966 (inactive)
CAQGNRWRRSAGNASASA [FS-139],14.1 (active),13 (active),9.79 (active)
CAGGSRWRRSAGNASASA [FS-124],6.79 (active),5.09 (active),5.21 (active)
CAITYSTYGKAGNASASA [HC806],0.0361 (inactive),-1.76 (inactive),1.03
CAAVGRAGRDAGNASASA [FS-11],0.567 (inactive),1.42,0.637 (inactive)
CACVPRMRRPAGNASASA [FS-753],0.288 (inactive),-2.19 (inactive),0.777 (inactive)
CAAVPRLRRDAGNASASA [FS-644],11.8 (active),12.1 (active),8.75 (active)
CAAGQRLRRDAGNASASA [FS-395],12 (active),10.2 (active),8.42 (active)
CAGDVVCCSMAGNASASA [HC2116],0.0391 (inactive),-0.825 (inactive),-0.011 (inactive)
CAVVCASMSYAGNASASA [HC81],0.42 (inactive),1.25,-0.0546 (inactive)
CAVLVRKRRAAGNASASA [FS-1178],12 (active),12.9 (active),8.97 (active)
CAGAPLGGAAAGNASASA [HC231],-0.433 (inactive),-0.224 (inactive),-0.596 (inactive)
CAKSYRKRRAAGNASASA [FS-47],9.96 (active),10.6 (active),7.5 (active)
CAGGPRKRRAAGNASASA [FS-26],5.06 (active),5.01 (active),3.88 (active)
CAVLVVLLLFAGNASASA [HC346],-1.01 (inactive),-0.224 (inactive),-0.108 (inactive)
CAVLVGGVLAAGNASASA [HC991],-0.269 (inactive),-2.26 (inactive),-1.24 (inactive)
CASQRRKRRAAGNASASA [FS-381],6.33 (active),6.94 (active),4.52 (active)
